# In the supplement of paper PMC11150407:
# Among all 2,100 compounds or so, about 180 (8.6%) showed an effect of 50% or more. What follows is part of a selection rich in strong results, with near analogues and random picks from the rest.
# Test system: MOLM1 and UCSD/AML1 (averaged)
# Assay: cell viability relative to DMSO control (POC); higher = less growth inhibition
# Conditions: 1 µM; 72 h
# Procedure: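 Primary viability screen in the 3q26 EVI1-high AML cell lines MOLM1 and UCSD/AML1 (1.5e3 cells/well, 384-well), compounds at 1 uM for 72 h. ATP CellTiter-Glo read-out given as percent of viable cells over DMSO control (POC), averaged over duplicates. DMSO was the negative control and 5 uM etoposide the positive control. This mapping covers the MicroSource Spectrum and Selleck anticancer libraries (drug names).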
row,Compound,cell viability [%]
1,C/C1=C\CCC(=O)C2CC(C)(C)C2CC1 (configuration not stated),93.3
2,Cc1cc(O)c2c(c1O)C(=O)c1c(O)cc(C)c(O)c1C2=O,94.1
3,COc1c2ccoc2cc2oc(C)cc(=O)c12,104
4,Cn1cnc2c(F)c(Nc3ccc(Br)cc3Cl)c(C(=O)NOCCO)cc21 [AZD6244 (Selumetinib)],15.5
5,C#CCCCCCCCCCCCC(O)CC(O)CO (configuration not stated),55.1
6,CC1(C)C=Cc2cc3ccc(=O)oc3cc2O1,107
7,CN(C)CC(=O)OC[C@@H](O)[C@@H](O)[C@H](O)[C@@H](O)C(=O)O,108
8,CNCc1ccc(-c2[nH]c3cc(F)cc4c3c2CCNC4=O)cc1,89.1
9,Nc1c2ccccc2nc2ccccc12,65
10,CC(C)Cn1cnc2c(N)nc3ccccc3c21 [Imiquimod],47.9
11,CCCCCCCCCc1ccc(OCCOCCOCCOCCOCCOCCOCCOCCOCCO)cc1,37.9
12,CCCCCCCCc1ccc(CCC(N)(CO)CO)cc1 [Fingolimod (FTY720)],76.7
13,CCCCOc1ccc(CC(=O)NO)cc1,115
14,COc1ccc2c(c1)OC1(O)COc3cc(OC)c(OC)cc3C1=C2 (configuration not stated),102
15,CC1=CCc2c(cc3oc(C)cc(=O)c3c2O)OC1,90.4
16,CCC(=O)O[C@H]1CC[C@H]2[C@@H]3CCc4cc(O)ccc4[C@H]3CC[C@]12C,95.4
17,CS(=O)(=O)Nc1ccc([N+](=O)[O-])cc1Oc1ccccc1,96.7
18,COc1cc(NS(C)(=O)=O)ccc1Nc1c2ccccc2nc2ccccc12,12.8
19,CC(=O)Oc1cc(C)c2c(c1C=O)Oc1c(c(C)c(OC(C)=O)c3c1C(OC(C)=O)OC3=O)OC2=O (configuration not stated),106
20,CC1(C)C[C@@H]2C(=O)CC[C@H]3O[C@]3(C)CC[C@H]21,104
21,CC(=O)O[C@@H]1C=C[C@]2(C)C(C[C@@H](OC(C)=O)[C@]3(C)C4=CC(=O)O[C@H](c5ccoc5)[C@@]4(C)CCC23)C1(C)C (some centres not stated),94.4

row,Compound,cell viability [%]
1,COc1ccc(-c2cc(=O)c3c(OC(C)=O)cc(OC(C)=O)cc3o2)cc1,96.9
2,Oc1ccc([C@H]2Oc3cc(O)cc(O)c3C[C@H]2O)cc1,102
3,Nc1c2c(nc3ccccc13)CCCC2,105
4,CCCCCCc1ccc(O)cc1O,98.6
5,CCCCCCc1ccc(O)cc1O.Nc1c2ccccc2nc2ccccc12,46.4
6,CC(=O)O[C@@H]1CC(=O)[C@@]2(C)C(CC(=O)[C@]3(C)C2CC[C@@]2(C)[C@H](c4ccoc4)OC(=O)C4OC423)C1(C)C (some centres not stated),100
7,O=c1oc2ccccc2c(O)c1Cc1c(O)c2ccccc2oc1=O,98.1
8,O=C(O)/C=C/c1ccccc1,105
9,O=C(/C=C/c1cccc(S(=O)(=O)Nc2ccccc2)c1)NO [Belinostat (PXD101)],1.86
10,O=C(O)/C=C/C=C/c1ccccc1,121
11,COc1ccc2c(c1)OCc1c-2oc2cc(OC)ccc12,99
12,O=C(Nc1ccc(OC(F)(F)F)cc1)c1sccc1NCc1ccnc2ccccc12,64.7
13,COc1ccc2c(c1)O[C@@H]1COc3cc(OC)c(OC)cc3[C@@H]1C2=O,102
14,C=C(C)[C@@H]1CC=C(CO)CC1,88.1
15,Cc1cc(=O)oc2cc(O)c(O)cc12,98.5
16,Nc1ncnc2c1ncn2[C@@H]1O[C@H](CO)[C@@H](O)[C@H]1O,105
17,Nc1ncnc2c1ncn2[C@@H]1O[C@H](CO)[C@@H](O)[C@@H]1O,93.9
18,OC[C@H]1O[C@@H](n2cnc3c(NCc4ccco4)ncnc32)[C@H](O)[C@@H]1O,5.88
19,CC(C)CCCC(C)C1CCC2C3=CCC4CC(O)CCC4(C)C3CCC21C (configuration not stated),93
20,COC(=O)CC[C@@H](C)[C@H]1CC[C@H]2[C@@H]3CC[C@@H]4C[C@H](O)CC[C@]4(C)[C@H]3C[C@H](O)[C@]12C,97.4
21,N=C(N)NCCCCNC(=N)N,102

row,Compound,cell viability [%]
1,COc1ccc(-c2coc3c(O)c(O)c(OC)cc3c2=O)cc1,111
2,COc1c(O)cc2c(-c3ccccc3)cc(=O)oc2c1OC,92.8
3,COC(=O)Nc1nc2cc(Sc3ccccc3)ccc2[nH]1,41.9
4,CCCSc1ccc2[nH]c(NC(=O)OC)nc2c1,12.4
5,COC(=O)[C@@H]1OC(=O)C2OC23[C@@]1(C)CCC1[C@]2(C)C(C[C@@H](O)[C@]13C)C(C)(C)[C@H](OC(C)=O)C[C@@H]2OC(C)=O (some centres not stated),111
6,O=C(O)CCCN1C(=O)c2cccc3cccc(c23)C1=O,103
7,COc1cc2cc3c4cc(OC)c(OC)cc4cc[n+]3c(C)c2cc1OC,99.6
8,C[C@H]1[C@H](C)CC[C@]2(C(=O)O)CC[C@]3(C)C(=CC[C@@H]4[C@@]5(C)C[C@@H](O)[C@H](O)[C@@](C)(CO)[C@@H]5[C@H](O)C[C@]43C)[C@H]12,86.8
9,O=C(Nc1ccccc1-c1cn2c(CN3CCNCC3)csc2n1)c1cnc2ccccc2n1,95.6
10,COc1cc(OC)c2c(=O)c(-c3ccc4c(c3)OCO4)coc2c1,127
11,"COC(=O)C[C@H]1C(C)(C)[C@@H](O)[C@@H]2CC3=C4CC(O)O[C@@H](c5ccoc5)[C@]4(C)CCC3[C@@]1(C)C2=O (stereo partly drawn) [3,16-DIDEOXYMEXICANOLIDE-3beta-DIOL]",86.1
12,COc1cc2ncnc(Nc3cccc(Br)c3)c2cc1OC,61.8
13,COc1cc2c(N3CCN(C(=O)Nc4ccc(OC(C)C)cc4)CC3)ncnc2cc1OCCCN1CCCCC1 [Tandutinib (MLN518)],73.6
14,C#Cc1cccc(Nc2ncnc3cc(OCCOC)c(OCCO)cc23)c1 [OSI-420 (Desmethyl Erlotinib)],42.9
15,C#Cc1cccc(Nc2ncnc3cc(OCCOC)c(OCCO)cc23)c1,65.1
16,C#Cc1cccc(Nc2ncnc3cc(OC)c(OCCCCCCC(=O)NO)cc23)c1,22.2
17,COc1ccc(-c2cc(=O)c3c(O)cc(OC)cc3o2)cc1,110
18,CC(=O)C12OC(C)(c3ccccc3)OC1CC1C3CCC4=CC(=O)CCC4(C)C3CCC12C (configuration not stated),89.4
19,CCC(C)C(=O)OC1[C@@H]2CC3=C4CC(=O)O[C@@H](c5ccoc5)[C@]4(C)CCC3[C@@](C)(C2=O)[C@@H](CC(=O)OC)C1(C)C (some centres not stated),99.4
20,"CC(C)CCC[C@@H](C)[C@H]1CC[C@H]2[C@@H]3C[C@@H](O)[C@@]4(O)C[C@@H](O)CC[C@]4(C)[C@H]3CC[C@]12C [CHOLESTAN-3beta,5alpha,6beta-TRIOL]",102
